Test results: PubChem BioAssay (Tox21)
Records with an inconclusive call do not appear. Active and inactive are the calls of the source. Unless noted, the call rests on the fitted dose curve; in most records, active means well fitted curve in the direction sought with a large enough effect in the repeat runs; inconclusive means weak or mixed curves; inactive means flat fitted curve, though single readings scatter.

What was measured:
[1] = qHTS assay to test for compound auto fluorescence at 535 nm (green) in HEK293 cells (AID 720680)
[2] = qHTS assay to test for compound auto fluorescence at 460 nm (blue) in HEK293 cell free culture (AID 720681)
Procedure, shortened: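 Test compounds were pinned into cell-free culture medium (DMEM with 10% FBS) and fluorescence was read directly at Ex/Em 405/460 nm. Signals were expressed as fluorescence equivalents of triamterene, with DMSO vehicle as control.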

[3] = qHTS assay to test for compound auto fluorescence at 590 nm (red) in HEK293 cell free culture (AID 720683)
Procedure, shortened: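 Tox21 10K library compounds were pinned into cell-free DMEM with 10% FBS and fluorescence was read at excitation 540 nm. Activity is expressed as Rose Bengal sodium equivalency.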

[4] = qHTS assay to test for compound auto fluorescence at 590 nm (red) in HepG2 cell free culture (AID 720684)
Procedure, shortened: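 Red fluorescence (540 nm excitation, 590 nm emission) was measured after compound transfer into cell-free MEM supplemented with 10% FBS. Values are equivalencies against Rose Bengal sodium.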

[5] = qHTS assay to test for compound auto fluorescence at 460 nm (blue) in HepG2 cell free culture (AID 720685)
Procedure, shortened: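 Compound (23 nL) or DMSO pinned into cell-free MEM with 10% FBS; blue fluorescence read at 405/460 nm excitation/emission, expressed as auto-fluorescence equivalency to triamterene.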

[6] = qHTS assay to test for compound auto fluorescence at 535 nm (green) in HepG2 cell free culture (AID 720686)
[7] = qHTS assay to test for compound auto fluorescence at 460 nm (blue) in HepG2 cells (AID 720687)
Procedure, shortened: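 Cells (2,000/well in MEM with 10% FBS) attached overnight at 37 C, then were exposed to compound or DMSO for 1 hr at 37 C, 5% CO2. Fluorescence read at Ex/Em 405/460 nm, expressed as triamterene-equivalent signal.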

[8] = qHTS assay to test for compound auto fluorescence at 535 nm (green) in HEK293 cell free culture (AID 720682)
Procedure, shortened: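 Measurement is a direct plate read of green fluorescence (485 nm in, 535 nm out) after compound addition to serum-supplemented DMEM lacking cells, with fluorescein used to express intensities.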

[9] = target: Glucocorticoid receptor (Homo sapiens) (UniProt P04150); assay: qHTS assay to identify small molecule agonists of the glucocorticoid receptor (GR) signaling pathway (AID 720691; active means well fitted activation curve with a large enough effect in the signal ratio in the repeat runs, not every such curve was filed as active; the % refers to the signal ratio); conditions: GR-bla HeLa, beta-lactamase reporter ratio, 18 h; activation: at 62.4 µM (top of the series)
Chain of Glucocorticoid receptor (Homo sapiens) (P04150 whole entry, looked up): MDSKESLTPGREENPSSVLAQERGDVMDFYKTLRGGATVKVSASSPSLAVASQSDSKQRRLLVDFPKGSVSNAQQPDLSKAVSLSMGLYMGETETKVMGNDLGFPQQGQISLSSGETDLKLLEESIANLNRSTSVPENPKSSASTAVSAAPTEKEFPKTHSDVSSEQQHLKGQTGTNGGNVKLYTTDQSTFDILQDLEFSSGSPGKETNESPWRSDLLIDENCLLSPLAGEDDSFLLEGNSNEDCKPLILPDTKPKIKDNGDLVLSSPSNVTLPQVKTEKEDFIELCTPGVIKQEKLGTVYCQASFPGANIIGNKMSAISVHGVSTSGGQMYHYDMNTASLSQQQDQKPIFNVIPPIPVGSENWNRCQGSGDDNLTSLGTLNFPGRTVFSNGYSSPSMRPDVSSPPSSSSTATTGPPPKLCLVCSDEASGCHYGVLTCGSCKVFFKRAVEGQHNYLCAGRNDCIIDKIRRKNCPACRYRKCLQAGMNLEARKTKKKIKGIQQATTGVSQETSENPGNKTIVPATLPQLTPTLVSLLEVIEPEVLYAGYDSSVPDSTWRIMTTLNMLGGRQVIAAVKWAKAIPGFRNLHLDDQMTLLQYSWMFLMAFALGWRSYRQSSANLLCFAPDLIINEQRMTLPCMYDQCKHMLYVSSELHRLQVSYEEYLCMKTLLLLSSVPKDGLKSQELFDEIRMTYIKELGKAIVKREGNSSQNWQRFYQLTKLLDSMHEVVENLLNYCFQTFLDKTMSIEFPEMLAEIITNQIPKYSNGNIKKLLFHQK
Procedure, shortened: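 Beta-lactamase reporter activity, read as fluorescence intensity, was measured in GR-bla HeLa cells exposed to compounds for 18 h at 37 C and then loaded with LiveBLAzer B/G FRET substrate for 2 h at room temperature.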

[10] = target: Glucocorticoid receptor (Homo sapiens) (UniProt P04150); assay: qHTS assay to identify small molecule antagonists of the glucocorticoid receptor (GR) signaling pathway (AID 720692; active means well fitted inhibition curve with a large enough effect in the signal ratio in the repeat runs, not every such curve was filed as active; the % refers to the signal ratio)
Procedure, shortened: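 Fluorescence from cleaved LiveBLAzer B/G FRET substrate reports GRE-driven beta-lactamase in HeLa cells; compounds are tested against 5 nM dexamethasone (final) over 18 h at 37 C, substrate incubation 2 h at room temperature.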
On the % scale 0 is the no-effect control and ±100 the full control effect.

C=CC(=O)OCC(CO)(COC(=O)C=C)COC(=O)C=C
inactive: outcome [1] | Potency [2] | Potency [3] | Potency [4] | Potency [5] | Potency [6] | Potency [7]

CCOc1nc2cccc(C(=O)OC(C)OC(=O)OC3CCCCC3)c2n1Cc1ccc(-c2ccccc2-c2nn[nH]n2)cc1 (stereo unspecified)
inactive: outcome [1] | Potency [2] | Potency [3] | Potency [4] | Potency [7]

CCCCN1CCCC[C@H]1C(=O)Nc1c(C)cccc1C
inactive: outcome [1] | Potency [2] | Potency [3] | Potency [4] | Potency [6] | Potency [7]

C[C@@H]1C[C@H]2[C@@H]3CCC4=CC(=O)C=C[C@]4(C)[C@@]3(Cl)[C@@H](O)C[C@]2(C)[C@@]1(OC(=O)c1ccco1)C(=O)CCl
inactive: fluorescence, % of fluorescein [1] -0.0241% [at 18.6 µM] | fluorescence, % of fluorescent control [2] 0.0036% [at 18.6 µM] | fluorescence, % of fluorescent control [3] 0.0049% [at 18.6 µM] | fluorescence, % of Rose Bengal [4] -0.333% [at 18.6 µM] | fluorescence, % of fluorescent control [5] -0.0123% [at 18.6 µM] | fluorescence, % of fluorescein control [6] -0.0158% [at 18.6 µM] | fluorescence, % of fluorescent control [7] -0.0042% [at 18.6 µM]

CCCCCCCCCCCCCCCS(=O)(=O)Oc1ccccc1
inactive: outcome [1] | Potency [2] | outcome [8] | Potency [3] | Potency [4] | Potency [7] | Potency [9]

O=C(OCC(COC(=O)c1ccccc1)(COC(=O)c1ccccc1)COC(=O)c1ccccc1)c1ccccc1
inactive: outcome [1] | Potency [2] | Potency [3] | Potency [4] | Potency [5] | Potency [6] | Potency [7]

CCCCCCCCCCCCCCCCCC[N+](C)(C)Cc1ccccc1
inactive: outcome [1] | Potency [2] | Potency [3] | Potency [4] | Potency [5] | Potency [6] | Potency [7]

CC(=O)OCC(C)OC(C)=O (stereo unspecified)
inactive: outcome [1] | Potency [2] | Potency [3] | Potency [4] | Potency [5] | Potency [6] | Potency [7]

CCCC1O[C@@H]2C[C@H]3[C@@H]4CCC5=CC(=O)C=C[C@]5(C)[C@H]4[C@@H](O)C[C@]3(C)[C@]2(C(=O)CO)O1 (stereo partly specified)
inactive: outcome [1] | Potency [2] | Potency [3] | Potency [4] | Potency [5] | Potency [6] | Potency [7]

O=[N+]([O-])c1cc(Cl)c(Cl)c(Cl)c1Cl
inactive: outcome [1] | Potency [2] | Potency [3] | Potency [4] | Potency [5] | Potency [7]

NNc1nc(-c2ccc([N+](=O)[O-])cc2)cs1
inactive: outcome [1] | Potency [2] | Potency [3] | Potency [4] | Potency [5] | Potency [6] | Potency [7]

O=C(N/N=C/c1ccccc1O)c1ccncc1
inactive: outcome [1] | Potency [2] | Potency [3] | Potency [4]

CCC(C)(C)C1CCCCC1OC(C)=O (stereo unspecified)
inactive: Potency [2] | outcome [8] | Potency [3] | Potency [4] | Potency [5] | Potency [6] | Potency [7]

CC(=O)N1CCN(c2ccc(OC[C@H]3CO[C@](Cn4ccnc4)(c4ccc(Cl)cc4Cl)O3)cc2)CC1
inactive: Potency [2] | Potency [3] | Potency [4] | Potency [5] | Potency [6] | Potency [7] | Potency [9] | Potency [10]

CCCCCCC[N+](CC)(CC)CCCCc1ccc(Cl)cc1
inactive: fluorescence, % of fluorescent control [2] -0.0966% [at 18.6 µM] | activity change [8] -0.0177% [at 18.6 µM] | fluorescence, % of fluorescent control [3] -0.544% [at 18.6 µM] | fluorescence, % of Rose Bengal [4] -0.101% [at 18.6 µM] | fluorescence, % of fluorescent control [5] -0.0851% [at 18.6 µM] | fluorescence, % of fluorescein control [6] 0.172% [at 18.6 µM] | Potency [9]

CC(C)(C)CC(C)(C)c1ccc(O)c(Cc2ccc(Cl)cc2Cl)c1
inactive: Potency [2] | outcome [8] | Potency [3] | Potency [4] | Potency [5] | Potency [6] | Potency [7]

CCCCCCCCCCn1cc[n+](CCCCCCCCCC)c1C
inactive: Potency [2] | outcome [8] | Potency [3] | Potency [4] | Potency [5] | Potency [6] | Potency [7]

CSc1cnc(C)cn1
inactive: Potency [2] | outcome [8] | Potency [3] | Potency [4] | Potency [5] | Potency [6] | Potency [7] | Potency [9]
